Data: PubChem BioAssay
The source made the active and inactive calls.

Assays:
[1] = test system: PRMT1 (protein arginine N-methyltransferase 1); experiment: small molecules binding arginine methyltransferase PRMT1 – biochemical, small-molecule microarray, 635 nm fluorescence, primary screen (AID 1088); conditions: higher = more signal;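 note: binding of Prmt1 protein to compounds spotted on small-molecule microarray slides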
[2] = growth effects on S. cerevisiae YJM789 – YJM789 clinical isolate, OD600, 24 h, basal, primary screen (AID 1089); conditions: higher = more signal, called active from +8 up or from −8 down;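 note: growth of clinical yeast isolate S. cerevisiae YJM 789 seeded 1000 cells per well; test concentration not given here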
[3] = S. pombe growth modifiers, basal conditions – strain 972, OD600, 24 h, no modulator, primary screen (AID 1090);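 note: basal condition with compound alone and no growth modifier present; test concentration not given here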; conditions: S. pombe 972 growth, higher = more signal, called active from +8 up or from −8 down
[4] = budding yeast growth modifiers under rapamycin – strain BY4716, OD600, 96 h, primary screen (AID 1091); note: test concentration not given here; conditions: S. cerevisiae BY4716 + rapamycin, higher = more signal, called active from +8 up or from −8 down
[5] = target: Torsin-1A-interacting protein 2 (Homo sapiens) (UniProt Q8NFQ8); experiment: small molecules binding lysate-expressed LULL1 – cell lysate, human LULL1 lysate, 635/667 nm fluorescence, primary screen (AID 1092); conditions: small-molecule microarray, hLULL1 lysate binding, 635 nm fluorescence; higher = more signal;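 note: probe is lysate of COS7 cells overexpressing human LULL1; score merges per-feature 667 nm fluorescence with signal-to-noise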
Chain of Torsin-1A-interacting protein 2 (Homo sapiens) (Q8NFQ8 whole entry, looked up): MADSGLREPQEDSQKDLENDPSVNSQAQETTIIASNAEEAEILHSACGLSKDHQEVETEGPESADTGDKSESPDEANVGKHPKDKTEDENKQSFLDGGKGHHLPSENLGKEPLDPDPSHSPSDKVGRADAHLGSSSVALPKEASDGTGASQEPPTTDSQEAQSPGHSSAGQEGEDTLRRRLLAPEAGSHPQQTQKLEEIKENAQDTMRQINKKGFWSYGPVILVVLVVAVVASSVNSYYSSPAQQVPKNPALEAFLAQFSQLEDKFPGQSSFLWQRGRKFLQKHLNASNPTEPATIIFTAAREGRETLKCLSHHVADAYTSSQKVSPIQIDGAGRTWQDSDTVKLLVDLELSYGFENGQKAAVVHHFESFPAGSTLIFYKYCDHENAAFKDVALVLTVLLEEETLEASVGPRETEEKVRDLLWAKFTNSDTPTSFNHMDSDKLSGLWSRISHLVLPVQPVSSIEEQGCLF

[6] = optical density change of DRC41 E. coli – strain DRC41, OD650, 24 h, E. coli filamentation project, primary screen (AID 1093);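 note: MC1000 strain lacking acrAB efflux and sulA so SOS filamentation is blocked; test concentration not given here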; conditions: E. coli DRC41 growth, higher = more signal, called active from +8 up or from −8 down
[7] = probe aLefty2 binding to arrayed compounds – biochemical, biotinylated probe, 635/667 nm fluorescence, primary screen (AID 1094); conditions: small-molecule microarray, higher = more signal;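 note: score merges spot fluorescence near 667 nm with spot signal-to-noise ratio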
[8] = test system: Noggin (protein binding on small-molecule microarray); experiment: small molecules binding Noggin protein – biochemical, 635/667 nm fluorescence, primary screen (AID 1095); conditions: 635 nm fluorescence, higher = more signal;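 note: score merges 667 nm feature fluorescence with signal to noise over triplicate slides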
[9] = target: Neurogenic locus notch homolog protein 3 (Homo sapiens) (UniProt Q9UM47); experiment: small molecules binding NOTCH3 protein – biochemical, 635/667 nm fluorescence, primary screen (AID 1096); conditions: small-molecule microarray, 635 nm fluorescence, higher = more signal
Chain of Neurogenic locus notch homolog protein 3 (Homo sapiens) (Q9UM47 whole entry, looked up): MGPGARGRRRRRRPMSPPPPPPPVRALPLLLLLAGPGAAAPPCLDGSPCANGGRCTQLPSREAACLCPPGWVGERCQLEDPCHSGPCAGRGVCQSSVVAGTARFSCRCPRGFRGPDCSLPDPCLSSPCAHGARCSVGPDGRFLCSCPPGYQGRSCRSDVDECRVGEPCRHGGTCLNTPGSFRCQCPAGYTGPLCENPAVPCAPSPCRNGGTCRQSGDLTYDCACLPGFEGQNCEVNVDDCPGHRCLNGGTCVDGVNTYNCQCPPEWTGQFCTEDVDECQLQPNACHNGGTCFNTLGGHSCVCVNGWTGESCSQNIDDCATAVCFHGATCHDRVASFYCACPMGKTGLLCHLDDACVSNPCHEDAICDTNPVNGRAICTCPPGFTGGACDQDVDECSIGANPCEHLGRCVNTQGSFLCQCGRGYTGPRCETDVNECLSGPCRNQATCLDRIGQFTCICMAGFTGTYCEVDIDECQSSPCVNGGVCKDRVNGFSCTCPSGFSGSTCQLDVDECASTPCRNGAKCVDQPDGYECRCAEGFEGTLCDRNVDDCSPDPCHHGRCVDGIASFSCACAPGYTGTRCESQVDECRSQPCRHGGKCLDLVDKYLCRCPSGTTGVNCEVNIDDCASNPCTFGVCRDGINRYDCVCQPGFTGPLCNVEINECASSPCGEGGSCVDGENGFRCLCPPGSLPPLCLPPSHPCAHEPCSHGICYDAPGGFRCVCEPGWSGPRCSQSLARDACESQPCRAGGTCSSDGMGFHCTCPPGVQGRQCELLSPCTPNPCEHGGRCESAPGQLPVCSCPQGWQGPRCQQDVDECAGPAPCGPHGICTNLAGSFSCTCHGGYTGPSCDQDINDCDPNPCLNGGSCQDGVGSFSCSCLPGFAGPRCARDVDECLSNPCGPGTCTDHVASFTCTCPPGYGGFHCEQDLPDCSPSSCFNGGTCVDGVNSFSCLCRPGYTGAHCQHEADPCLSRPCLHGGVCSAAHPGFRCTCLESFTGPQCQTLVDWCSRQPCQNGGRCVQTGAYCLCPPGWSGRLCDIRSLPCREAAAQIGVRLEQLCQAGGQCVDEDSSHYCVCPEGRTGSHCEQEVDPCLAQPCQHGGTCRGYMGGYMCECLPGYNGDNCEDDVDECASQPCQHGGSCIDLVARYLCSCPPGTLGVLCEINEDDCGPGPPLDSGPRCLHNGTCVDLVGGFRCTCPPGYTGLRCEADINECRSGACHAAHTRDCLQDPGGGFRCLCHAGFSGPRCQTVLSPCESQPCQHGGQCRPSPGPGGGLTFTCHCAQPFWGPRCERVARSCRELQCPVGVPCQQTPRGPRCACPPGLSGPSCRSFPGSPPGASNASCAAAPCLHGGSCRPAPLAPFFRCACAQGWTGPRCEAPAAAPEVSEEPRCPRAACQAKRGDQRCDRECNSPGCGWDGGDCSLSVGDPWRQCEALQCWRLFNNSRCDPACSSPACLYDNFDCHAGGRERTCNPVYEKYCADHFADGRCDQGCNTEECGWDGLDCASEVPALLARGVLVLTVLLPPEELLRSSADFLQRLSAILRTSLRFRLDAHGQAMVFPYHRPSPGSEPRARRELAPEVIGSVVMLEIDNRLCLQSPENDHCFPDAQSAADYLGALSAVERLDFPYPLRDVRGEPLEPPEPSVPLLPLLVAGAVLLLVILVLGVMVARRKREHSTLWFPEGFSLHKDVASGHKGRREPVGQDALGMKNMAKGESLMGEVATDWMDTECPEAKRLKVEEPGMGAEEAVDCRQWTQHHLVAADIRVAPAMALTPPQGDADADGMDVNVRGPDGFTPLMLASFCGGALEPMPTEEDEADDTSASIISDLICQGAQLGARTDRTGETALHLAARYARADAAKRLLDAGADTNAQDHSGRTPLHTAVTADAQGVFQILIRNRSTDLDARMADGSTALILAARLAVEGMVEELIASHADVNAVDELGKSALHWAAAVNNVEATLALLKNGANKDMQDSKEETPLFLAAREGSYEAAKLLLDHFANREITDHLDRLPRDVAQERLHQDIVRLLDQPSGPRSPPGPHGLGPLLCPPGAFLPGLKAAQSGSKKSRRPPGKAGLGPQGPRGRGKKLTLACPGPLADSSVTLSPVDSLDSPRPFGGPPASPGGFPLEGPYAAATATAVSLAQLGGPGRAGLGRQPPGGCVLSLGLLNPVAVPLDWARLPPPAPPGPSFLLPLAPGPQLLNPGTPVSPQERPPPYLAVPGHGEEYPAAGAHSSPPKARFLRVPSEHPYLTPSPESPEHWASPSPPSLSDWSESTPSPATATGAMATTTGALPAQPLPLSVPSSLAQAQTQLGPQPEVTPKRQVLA

[10] = probe aEGFR binding to arrayed compounds – biochemical, biotinylated probe, 635/667 nm fluorescence, primary screen (AID 1097); conditions: small-molecule microarray, higher = more signal;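 note: probe is a biotinylated anti-EGFR antibody binding compounds printed on slides; score combines fluorescence near 667 nm and signal to noise of each spot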

Row | Structure (SMILES) | composite z-score [1] | z-score [2] | z-score [3] | z-score [4] | composite z-score [5] | z-score [6] | composite z-score [7] | composite z-score [8] | composite z-score [9] | composite z-score [10]
1 | CC(C)CNC(=O)[C@@]1(C)c2ccccc2C(=O)N(C(C)C)[C@H]1c1ccc(CO)cc1 | -1.32 | 0.0968 (inactive) | 0.481 (inactive) | 0.0297 (inactive) | 1.16 | -0.0935 (inactive) | 0.44 | -0.933 | -2.11 | 0.0744
2 | CN1C(=O)C2C=CC(C(O)c3ccc(Br)cc3)N(Nc3ccccc3)C2C1=O (stereo not given) | -0.897 | 0.947 (inactive) | -0.0449 (inactive) | 0.878 (inactive) | 1.27 | -0.54 (inactive) | 0.296 | -1.48 | -1.17 | -0.0594
3 | CC(C)C(CO)N1C(=O)[C@@H]2[C@H]3C(=O)OCC=C[C@H]3OC23C=CCN(c2ccc4ccccc4c2)C(=O)[C@@H]13 (stereo not given in full) | -0.382 | 0.523 (inactive) | -0.494 (inactive) | 1.17 (inactive) | 0.607 | 0.0732 (inactive) | -0.192 | -1.21 | -0.319 | -0.127
4 | C=C(C(=O)CC[C@@H](OC(C)=O)c1ccc(OCCO)cc1)C(C)C | 0.387 | -1.33 (inactive) | -1.38 (inactive) | -0.423 (inactive) | 1.45 | 0.278 (inactive) | -0.114 | -0.053 | -0.054 | 0.0073
5 | CCCCCCCCCCC(O)C1C=CC2C(=O)N(c3ccccc3)C(=O)C2N1Nc1ccc([N+](=O)[O-])cc1 (stereo not given) | 1.57 | 0.0819 (inactive) | 0.23 (inactive) | 26.7 (active) | 3.25 | -0.734 (inactive) | -0.0059 | 0.186 | 1.09 | -0.0828
6 | C=C[C@H](C)[C@H](OC(=O)Nc1ccc(OC)cc1)c1ccc(O)c2ccccc12 | -0.0544 | -25.3 (active) | -20.9 (active) | -3.05 (inactive) | 0.645 | 0.355 (inactive) | -0.151 | 0.585 | 0.0103 | -0.222
7 | C[n+]1ccc2ccc(O)cc2c1 | 1.56 | 0.0119 (inactive) | -0.208 (inactive) | 2.96 (inactive) | 1.14 | -0.992 (inactive) | -0.0562 | 1.01 | 1.05 | -0.0453
8 | CO[C@H]1O[C@H](CO)[C@@H](OC(=O)Nc2ccc(C(F)(F)F)cc2)[C@H](OC(=O)Nc2ccccc2)[C@@H]1OC(=O)Nc1ccccc1 | 1.54 | 0.0975 (inactive) | 0.252 (inactive) | 0.168 (inactive) | 3.11 | -0.142 (inactive) | -0.0657 | 1.24 | 0.968 | -0.289
9 | CC(C)C(=C=CC[C@H](O)c1ccccc1OCCO)CCO | 1.35 | -0.655 (inactive) | -0.39 (inactive) | -0.236 (inactive) | 2.48 | -0.105 (inactive) | 0.0349 | -0.143 | -0.131 | -0.0915
10 | COCC1C2CC[C@H]3C(OCc4ccc(F)cc4C(F)(F)F)OC[C@]4(C)[C@H]3C2=C(CN4C(=O)OC(C)(C)C)[C@H](C)C1COC (stereo not given in full) | 0.61 | -0.886 (inactive) | 1.04 (inactive) | -0.2 (inactive) | 3.48 | -1.02 (inactive) | 0.522 | -0.761 | 0.96 | 0.0598
11 | CN1C(=O)C2C(C1=O)C1C=C(c3ccc(CO)cc3)C2C(C2CC2)N1Cc1sc2ccccc2c1Cl (stereo not given) | 1.55 | 0.654 (inactive) | -3 (inactive) | 1.42 (inactive) | 3.33 | 0.204 (inactive) | 0.252 | 0.411 | 1.03 | 0.0651
12 | NC(=O)[C@]1(Cc2ccccc2)N=C(c2ccc(OCCCO)cc2)O[C@@H]1c1ccccc1 | 0.588 | -0.94 (inactive) | -1.17 (inactive) | -0.314 (inactive) | 3.54 | -0.351 (inactive) | 0.0781 | -0.165 | 0.658 | 0.0182
13 | C=C(CCCC)C(=O)CC[C@H](OC(C)=O)c1ccc(CO)o1 | 1.47 | 1.04 (inactive) | -1.43 (inactive) | -0.181 (inactive) | 0.616 | 1.38 (inactive) | -0.0339 | 0.53 | 0.137 | -0.182
14 | C=CCN1C(=O)[C@@]2(O[C@@H](CCO)[C@H]([Si](C)(C)c3ccc(OC)cc3)[C@H]2C)c2cc(N3C(=O)COc4ccccc43)ccc21 | 1.45 | 1.64 (inactive) | 0.842 (inactive) | 35.4 (active) | 1.81 | 0.375 (inactive) | -0.275 | 0.17 | 0.4 | -0.178
15 | CN1C(=O)C2C=CC(C(O)C3=C[C@H]4C[C@@H](C3)C4(C)C)N(Nc3ccc([N+](=O)[O-])cc3[N+](=O)[O-])C2C1=O (stereo not given in full) | 1.49 | 1.07 (inactive) | 0.595 (inactive) | 1.96 (inactive) | 3.28 | -0.43 (inactive) | 0.256 | 0.0179 | 1.02 | 0.213
16 | O=C1O[C@@H](c2ccccc2)[C@@H](c2ccccc2)N2[C@@H](c3ccccc3OCCO)[C@]3(C(=O)Nc4ccc(C#CC5(O)CCCCCC5)cc43)[C@@H](C(=O)NC[C@H](O)c3ccccc3)[C@H]12 | 1.55 | 1.77 (inactive) | 1.16 (inactive) | 4.86 (inactive) | 3.08 | -0.371 (inactive) | 0.161 | 1.69 | 1.05 | 0.146
17 | COc1ccc(C#Cc2ccc3c(c2)[C@]2(C(=O)N3)[C@H](C(=O)N3CCc4cc(OC)c(OC)cc4C3)[C@H]3C(=O)O[C@H](c4ccccc4)[C@H](c4ccccc4)N3[C@@H]2c2ccc(OCCO)cc2)cc1 | 1.55 | 3.09 (inactive) | 2.07 (inactive) | 6.17 (inactive) | 2.51 | 1.9 (inactive) | -0.0728 | 1.48 | 1.17 | 0.102
18 | CN1C(=O)C2C=CC(C(O)C(c3ccccc3)c3ccccc3)N(Nc3ccccc3)C2C1=O (stereo not given) | 1.55 | -0.272 (inactive) | -0.346 (inactive) | -0.125 (inactive) | 3.46 | -1.7 (inactive) | 0.0336 | -0.152 | 1.05 | 0.0209
19 | O=C1OCCC=C[C@H]2OC34C=CCN(c5ccc6ccccc6c5)C(=O)[C@H]3N(CCCCCCO)C(=O)[C@@H]4C12 (stereo not given in full) | 0.864 | 0.494 (inactive) | -1.55 (inactive) | 0.22 (inactive) | 0.911 | 0.67 (inactive) | -0.087 | -1.63 | -0.228 | -0.178
20 | COC(=O)[C@@]1(Cc2ccc(F)cc2)[C@H]2c3cc(C(=O)N(C)C)n(Cc4ccccn4)c3C[C@H]2CN1C(=O)c1ccccc1 | 0.837 | -0.602 (inactive) | -0.306 (inactive) | -0.545 (inactive) | 3.7 | -0.0591 (inactive) | -0.153 | 0.321 | 1.01 | 0.533
21 | CCCNC(=O)[C@@]1(C)c2ccccc2C(=O)N(Cc2cc(C(F)(F)F)cc(C(F)(F)F)c2)[C@H]1c1ccc(CO)cc1 | 1.43 | 0.0841 (inactive) | -0.25 (inactive) | -0.49 (inactive) | 2.59 | -0.667 (inactive) | -0.119 | -0.675 | -0.131 | -0.137
22 | Cc1cccc(/C=C/C=O)c1 | 0.425 | 0.897 (inactive) | -4.56 (inactive) | -0.104 (inactive) | 1.54 | -0.0384 (inactive) | -0.186 | 0.0535 | -0.136 | -0.246
23 | COc1ccccc1CN1C(=O)c2ccccc2[C@](Cc2ccccc2I)(C(=O)NC2CC2)[C@@H]1c1ccc(CO)cc1 | 1.54 | -0.357 (inactive) | 0.642 (inactive) | 2.01 (inactive) | 3.3 | 0.199 (inactive) | -0.117 | 1.1 | 1.06 | -0.0897
24 | CCOC(=O)C1=CC[C@@H](c2ccccc2)N(S(=O)(=O)c2ccc(C)cc2)[C@H]1c1ccc(C#N)cc1 | 0.852 | -0.624 (inactive) | 0.553 (inactive) | 1.18 (inactive) | 2.73 | -0.883 (inactive) | 0.0163 | -0.232 | 1.11 | 0.136
25 | O=C(NCC(O)CO)[C@@]1(Cc2ccccc2)N=C(c2ccc(OCCCO)cc2)O[C@H]1c1ccccc1 (stereo not given in full) | 0.814 | -0.738 (inactive) | -0.456 (inactive) | -1.26 (inactive) | 3.57 | 1.62 (inactive) | 0.491 | 0.431 | -0.376 | 0.298
26 | CCOC(=O)N1C(c2ccc(OCCCO)cc2)=NC(C(=O)OC)N1C(=O)OCC (stereo not given) | 1.54 | -0.925 (inactive) | -0.265 (inactive) | -1.32 (inactive) | 3.21 | 1.2 (inactive) | 0.174 | 1.42 | 1.09 | -0.0325
27 | O=C1O[C@H](c2ccccc2)[C@H](c2ccccc2)N2[C@H]1[C@@H](C(=O)NC[C@H](O)c1ccccc1)[C@]1(C(=O)Nc3ccc(C#CC4(O)CCCCCC4)cc31)[C@H]2c1ccccc1OCCO | 1.54 | 2.05 (inactive) | 1.27 (inactive) | 5.14 (inactive) | 2.84 | 0.0483 (inactive) | -0.119 | 1.08 | 0.644 | -0.182
28 | CC(C)NC(=O)[C@@]1(c2ccc([N+](=O)[O-])cc2)CC(=O)N(C(C)C)[C@@H]1c1ccc(CO)cc1 | 0.859 | -2.06 (inactive) | -0.476 (inactive) | -0.692 (inactive) | 2.61 | 1.26 (inactive) | 0.0945 | -1.14 | -0.323 | -0.253
29 | COCCOC(=O)N1C(=O)[C@@]2(c3cc(C#CCCO)ccc31)[C@H](c1ccc(O)cc1)N1[C@H](c3ccccc3)[C@H](c3ccccc3)OC(=O)[C@H]1[C@@H]2C(=O)N1CCCCCCC1 | 1.54 | 0.616 (inactive) | 0.948 (inactive) | 0.563 (inactive) | 2.86 | -0.16 (inactive) | 0.947 | 1.29 | 0.991 | 0.335
30 | C#C[C@H](O[Si](C#CCCCCCC)(C(C)C)C(C)C)c1ccccc1 | 0.631 | 0.0821 (inactive) | 0.384 (inactive) | -0.653 (inactive) | 0.432 | 0.411 (inactive) | -0.114 | 0.186 | 0.13 | -0.171
